# ± gives the standard deviation of the averaged measurements.
# Test system: SUM149
# Experiment: percent difference in area under dose-response curve of relative cell number, RPMI vs HPLM; higher = drug relatively more effective in HPLM than RPMI (negative = less effective in HPLM)
# Settings: treatment time: 72 h; dose range: 10-point, 1 nM to 20 µM; media compared: RPMI vs HPLM
row,Compound,percent difference in area under dose-response curve [%]
1,O=C(O)c1ccc(-c2c[nH]c3ncc(-c4ccccc4)cc23)cc1C1CCCC1,-9.42
2,N#CCNC(=O)c1ccc(-c2ccnc(Nc3ccc(N4CCOCC4)cc3)n2)cc1,7.22
3,CC1=C(/C=C/C(C)=C/C=C/C(C)=C/C(=O)Nc2ccc(O)cc2)C(C)(C)CCC1 [Fenretinide],-3.15
4,CCOc1cc2ncc(C#N)c(Nc3ccc(F)c(Cl)c3)c2cc1NC(=O)/C=C/CN(C)C [Pelitinib],4.27
5,CC(C)NCCCn1c(Sc2cc3c(cc2I)OCO3)nc2c(N)ncnc21,-28.4
6,CC(C)c1cc(C(C)C)c(CC(=O)NS(=O)(=O)Oc2c(C(C)C)cccc2C(C)C)c(C(C)C)c1 [Avasimibe],-0.523
7,Cc1nc(Nc2ncc(C(=O)Nc3c(C)cccc3Cl)s2)cc(N2CCN(CCO)CC2)n1 [Dasatinib],41.7
8,Cc1ccc(C(=O)Nc2ccc(CN3CCN(C)CC3)c(C(F)(F)F)c2)cc1C#Cc1cnc2cccnn12 [Ponatinib],16.9
9,Nc1nc(F)nc2c1ncn2[C@@H]1O[C@H](CO)[C@@H](O)[C@@H]1O [Fludarabine],-2.56 ± 3.2
10,CC(C)n1nc(-c2ccc3oc(N)nc3c2)c2c(N)ncnc21,0.531
11,CN(C)C/C=C/C(=O)Nc1cc2c(Nc3ccc(F)c(Cl)c3)ncnc2cc1O[C@H]1CCOC1 [Afatinib],2.93
12,CNC(=O)c1cc(Oc2ccc(NC(=O)Nc3cc(C(C)(C)C)nn3-c3ccc4ncccc4c3)c(F)c2)ccn1,-8.43
13,C=CC(=O)Nc1cccc(Oc2nc(Nc3ccc(N4CCN(C)CC4)cc3OC)ncc2Cl)c1,3.23
14,COCC[n+]1c2c(n(Cc3cnccn3)c1C)C(=O)c1ccccc1C2=O,15.7
15,C=C(c1ccc(C(=O)O)cc1)c1cc2c(cc1C)C(C)(C)CCC2(C)C [Bexarotene],-2.87
16,CS(=O)(=O)CCNCc1ccc(-c2ccc3ncnc(Nc4ccc(OCc5cccc(F)c5)c(Cl)c4)c3c2)o1 [Lapatinib_Ditosylate],-5.86
17,COc1cccc2c(NCc3ccccc3)nc(-n3c(N)nc4ccccc43)nc12,-7.47

row,Compound,percent difference in area under dose-response curve [%]
1,Cc1ccccc1C(C(=O)NC1CCCC1)N(C(=O)Cn1cnc2ccccc21)c1cccc(F)c1 (centres undefined),-1.67
2,CC1(C)C(N(O)C(=O)Nc2ccc(Cl)cc2)N(c2ccc(Cl)cc2)C(=O)N1CC(=O)NN=CC=Cc1ccc([N+](=O)[O-])o1 (centres undefined) [Eeyarestatin_I],-5.38
3,O=C(NOC[C@H](O)CO)c1ccc(F)c(F)c1Nc1ccc(I)cc1F,-8.94
4,CC(C)C[C@H](NC(=O)CNC(=O)c1cc(Cl)ccc1Cl)B1OC(=O)C(CC(=O)O)(CC(=O)O)O1,-1.48
5,O=C(c1ccc(OCCN2CCCCC2)cc1)c1c(-c2ccc(O)cc2)sc2cc(O)ccc12 [Evista],2.48
6,Nc1ncn([C@H]2C[C@H](O)[C@@H](CO)O2)c(=O)n1 [Decitabine],-25.4
7,Nc1ccccc1NC(=O)c1ccc(CNC(=O)OCc2cccnc2)cc1 [Entinostat],-2.21
8,CC(=O)c1c(C)c2cnc(Nc3ccc(N4CCNCC4)cn3)nc2n(C2CCCC2)c1=O,-11.4
9,COc1cc2nccc(Oc3ccc(NC(=O)Nc4cc(C)on4)c(Cl)c3)c2cc1OC [Tivozanib],7.69
10,COc1cc(Nc2c(C#N)cnc3cc(OCCCN4CCN(C)CC4)c(OC)cc23)c(Cl)cc1Cl [Bosutinib],7.19
11,C=CCc1cccc(/C=N/NC(=O)CN2CCN(Cc3ccccc3)CC2)c1O,-12.9
12,COc1cc(OC2CCN(C)CC2)ccc1Nc1ncc2c(n1)n(C1CCCC1)c(=O)n2C,-4.5
13,CNC(=O)c1cc(Oc2ccc(NC(=O)Nc3ccc(Cl)c(C(F)(F)F)c3)c(F)c2)ccn1 [Regorafenib],-5.08
14,CCOc1cc(N2CCC(O)CC2)ccc1Nc1ncc2c(n1)N(C)c1ccccc1C(=O)N2C,-8.79
15,CCn1c(-c2nonc2N)nc2c(C#CC(C)(C)O)ncc(OC[C@H]3CCCNC3)c21,4.22
16,C[C@@H](Oc1cc(-n2cnc3ccc(CN4CCN(C)CC4)cc32)sc1C(N)=O)c1ccccc1C(F)(F)F,-20.5
17,CC(=O)N1CCN(c2ccc(OCC3COC(Cn4ccnc4)(c4ccc(Cl)cc4Cl)O3)cc2)CC1 (centres undefined) [Ketoconazole],-8.22

# Source: the supplement of paper PMC11383364
